Data on 40 compounds can be found in PubChem BioAssay (Tox21).

Results filed as inconclusive are left out. Calls of active or inactive are those of the source. The call rests on the fitted dose curve; in most records, active means well fitted cell-killing curve with a large enough effect in the repeat runs; inconclusive means weak or mixed curves, or effect the other way; inactive means no such curve, though single readings can be large or run the other way.
On the % scale 0 is the no-effect control and ±100 the full control effect.

This test can be described thus: qHTS assay to identify small molecule antagonists of the glucocorticoid receptor (GR) signaling pathway - cell viability counter screen (AID 720693). Further: nearly all actives have a fitted effect of over 55% in size. The conditions noted are these: GR-bla HeLa viability, CellTiter-Glo luminescence, 18 h, with 5 nM dexamethasone present; series mostly up to 58.5 µM; viability change, negative = cytotoxic: at the top concentration. The text has this:
National Center for Advancing Translational Sciences [NCATS]
NIH Chemical Genomics Center [NCGC]
U.S. Environmental Protection Agency [EPA]
National Institutes of Environmental Health Sciences [NIEHS]
National Toxicology Program [NTP]
U.S. Food and Drug Administration [FDA]
The Glucocorticoid receptor (GR) is one of the members of the nuclear receptor family of ligand-dependent transcription factors. GR plays a critical role in carbohydrate, protein and lipid metabolisms and programmed cell death. CellSensor GR-bla HeLa cell line (Invitrogen) contains a beta-lactamase reporter gene under the control of the glucocorticoid response element stably integrated into HeLa cells, a cervical cancer cell line that expresses glucocorticoid receptor. The activation of the reporter gene under culture conditions can be detected by fluorescence intensity. This cell line has been used to screen the Tox21 10K compound library and to identify the compounds that inhibit the GR signaling. The cytotoxicity of the Tox21 compound library against the GR-bla HeLa cell line was tested in parallel by measuring the cell viability using CellTiter-Glo assay in the same wells.
Tox21 Assay Protocol Summary:
The GR-bla HeLa cells were dispensed at 1500 cells/5 ul/well in 1536-well black wall/clear bottom plates using a Multidrop Combi (ThermoFisher Scientific, Waltham, MA) dispenser. After the assay plates were incubated at a 37 C/5% CO2 incubator for 4 hours, 23 nL of compounds dissolved in DMSO, positive controls or DMSO only was transferred to the assay plate by a pintool station (Kalypsys, San Diego, CA), followed by addition of 1 uL of dexamethasone (5 nM, final concentration in the well). The plates were incubated at 37 C for 18 hours. After 1 uL of LiveBLAzerTM B/G FRET substrate was added using a Flying Reagent Dispenser (Aurora Discovery, San Diego, CA), the plates were incubated at room temperature (RT) for 2 hours, and fluorescence intensity was measured by an Envision plate reader (PerkinElmer, Shelton, CT). After measurement of bla assay, 3 ul CellTiter-Glo (Promega, Madison, WI) was added to measure the cytotoxicity and the plates were then incubated at RT for 30 min. The luminescence was measured using a ViewLux (Perkin Elmer) plate reader.
(qHTS replaces the single test concentration by a dilution series.)
For `FC(F)(F)c1ccc(Cl)c(Cl)c1`, the call was inactive. On to `O=C(Oc1ccccc1)c1ccccc1`, for which the outcome was inactive. As for `CCCCOC(=O)COc1ccc(Cl)cc1Cl`, the call was inactive. On to `C=C(C)C(=O)Nc1ccc(Cl)c(Cl)c1`, for which the compound was called inactive.

On to `O=c1[nH]c(=O)n([C@H]2CCCO2)cc1F`, for which the compound was classed as inactive. Take `C#CCN(C)Cc1ccccc1`: the compound was classed as inactive. With `CC(=O)Nc1ccccc1`, the outcome was inactive. As for `CCCCN(CCCC)CCCC`, the call was inactive. As for `Cc1ccc(N(C)C)cc1`, the outcome was inactive. In the case of `COS(C)(=O)=O`, the compound was called inactive.

As to `CC1=CC(=O)NS(=O)(=O)O1`, the call was inactive. On to `CCCCC(CC)COC(=O)CS` (stereo not given), for which the compound was classed as inactive. For `C=C(C)C(=O)O[C@H]1C[C@@H]2CC[C@@]1(C)C2(C)C`, the result was inactive.

Consider `O=C(O)c1cc(C(=O)O)cc(S(=O)(=O)O)c1`, for which the compound was called inactive. On the same count and under the same terms, in the case of `CCCCCCCCC/C=C/CC1CC(=O)OC1=O` (stereo not given) it was “inactive”; in that of `Cc1ccc(S(N)(=O)=O)cc1`, “inactive”. Same read-out and setting: in the case of `CC(=O)Nc1cccc(O)c1` it was “inactive”; in that of `CSCCC=O`, “inactive”. `c1ccc2c(c1)ccc1ccccc12`: the outcome was inactive.

Consider `CCCCCOC(C)=O`, for which the compound was called inactive. Consider `Oc1cccc2ccccc12`, for which the compound was called inactive. On the same count and under the same terms, the same measure for `C[C@H]1C[C@@H]2[C@H]([C@@H](O)C[C@@]3(C)[C@H]2CC[C@]3(O)C(=O)CO)[C@@]2(C)C=CC(=O)C=C12`: “inactive”; for `O=C(O)c1ccc(C(=O)O)cc1`: “inactive”. The same measure, in the same setting: the same measure for `CCCCCCCC(=O)OC`: “inactive”; for `O=c1[nH]nnc2ccccc12`: “inactive”. Turning to `Fc1ccc(Br)cc1`, the outcome was inactive. For the compound `O=C(CC(C(=O)OC1CCCCC1)S(=O)(=O)O)OC1CCCCC1` (stereo not given), the compound was classed as inactive. Consider `CC(=O)c1ccccc1`, for which the compound was called inactive. As to `O=S1(=O)CC=CC1`, the call was inactive. As for `CC(C)(C)[C@@H](O)[C@@H](Cc1ccc(Cl)cc1)n1cncn1`, the outcome was inactive. On to `CCCCCC/C(C=O)=C\c1ccccc1`, for which the outcome was inactive.

Regarding `CCN(CC)CCCC(C)Nc1ccnc2cc(Cl)ccc12` (stereo not given), the outcome was inactive. On to `Cc1cccc(O)c1`, for which the compound was called inactive. Take `OCC(CO)(CBr)CBr`: the outcome was inactive. `N[C@@H](Cc1cc(I)c(Oc2cc(I)c(O)c(I)c2)c(I)c1)C(=O)O`: the “viability change, negative = cytotoxic” value is -2.49% (inactive). Consider `ON=C1CCCCC1`, for which the outcome was inactive. For `CC(C)CC(=O)CC(C)C`, the “viability change, negative = cytotoxic” value was -2.21% (inactive).

`CCCCC(CC)COC(=O)CCCCC(=O)OCC(CC)CCCC` (stereo not given): the result was inactive.

With `OC[C@H]1O[C@@](CO)(O[C@H]2O[C@H](CO)[C@@H](O)[C@H](O)[C@H]2O)[C@@H](O)[C@@H]1O`, the compound was called inactive. `CC1=C(C)S(=O)(=O)CCS1(=O)=O`: the call was inactive.
